A selection: hits, their analogues and other compounds. The true share with any hit is near 5.1%.
Tau FP inhib – tau fibrillization inhibition (FP). P10636. K18 P301L tau heparin fibrillization, Alexa594 FP, 6 h. Potency, µM (top dose mostly 57.7 µM), for inactives: at the top dose activity, negative = inhibition, hits mostly inhibitors. 280,000 compounds, 0.39% hits. AID 1468; note: potency is the fitted concentration of half-maximal effect; nearly all actives have a fitted effect of over 55% in size
Target sequence (P10636 561-689 P618L limits assumed): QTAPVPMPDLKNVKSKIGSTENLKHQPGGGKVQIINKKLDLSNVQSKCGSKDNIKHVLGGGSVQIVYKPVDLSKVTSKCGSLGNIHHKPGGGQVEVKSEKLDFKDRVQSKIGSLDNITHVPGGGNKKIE
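FP of Alexa 594-tau after heparin (20 uM) induction. Substrate: human K18 P301L, 15 uM unlabeled, 0.24 uM labeled. Buffer 100 mM sodium acetate pH 7. 6 hr, 37 C.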
PNC inhibitor – perinucleolar compartment assembly inhibition | PC3M PTB-GFP, PNC prevalence imaging, 16 h; hits give low values | activity change (PNC), negative = inhibition, % at 10 µM | 140,000 compounds, 3.1% hits | AID 2417;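 active = readout at or below -70, meaning at least 70% loss of cells showing the perinucleolar compartment, a nuclear body marking cancer cells; inconclusive = readout between -30 and a set limit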;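 note: plate controls were DMSO wells for no effect and camptothecin positive control wells for full effect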
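PC3M cells stably expressing PTB-GFP, 750–1000 cells/well, treated 16 h at 37 °C with compound (23 nl of library stock), in duplicate. After paraformaldehyde fixation and Hoechst stain, imaged at 20x; PNC prevalence scored by image analysis.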
Tau fluor cs – counter-screen for tau fibril formation inhibitors. tau K18 P301L Alexa594 fluorescence, heparin fibrillization. Potency, µM (series often up to 57.7 µM), inactives show at the top dose activity change, negative = decrease. 280,000 compounds, 0.93% hits. AID 1463; note: potency is the fitted concentration of half-maximal effect; nearly all actives have a fitted effect of over 55% in size
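Human K18 P301L tau (15 uM unlabeled plus 0.24 uM Alexa 594-labeled, final) in 100 mM sodium acetate pH 7 was mixed with compound and 20 uM heparin and incubated 6 hr at 37 C.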
NPSR antagonist – blocks cAMP signaling of the human neuropeptide S receptor. Potency, µM (titrated, usually from 38.3 µM), without a hit: top-dose activity change, negative = inhibition, most hits filed as inhibitors. Q6W5P4. 220,000 compounds, 1% hits. CHO-NPSR cells, cAMP TR-FRET, antagonist mode; note: potency is the fitted concentration of half-maximal effect; nearly all actives have a fitted effect of over 50% in size
Tau fibril ThT – inhibitors of human tau fibril formation, thioflavin T binding; AID 1460; Potency, µM (highest dose often 57.4 µM), for inactives: at the top dose activity, negative = inhibition, hits mostly inhibitors; recombinant tau K18 P301L (four-repeat tau fragment), heparin-induced fibrillization, ThT fluorescence; 270,000 compounds, 2.1% hits; note: potency is the fitted concentration of half-maximal effect; nearly all actives have a fitted effect of over 55% in size
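Recombinant human tau K18 fragment […] carrying P301L, 15 uM unlabeled plus 0.24 uM Alexa 594-labeled, was fibrillized with 20 uM heparin in 100 mM sodium acetate pH 7 for 6 hr at 37 C; 30 uM ThT fluorescence read after 1 hr.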
JMJD2E inh – inhibitors of human JMJD2E histone demethylase; B2RXH2; JMJD2E catalytic domain, FDH-coupled NADH fluorescence (FDH is formaldehyde dehydrogenase); Potency, µM (titrated, usually from 57.1 µM), for inactives: at the highest dose activity change, negative = inhibition, most hits filed as inhibitors; 230,000 compounds, 1.6% hits; AID 2147; active = well fitted inhibition curve with a large enough effect, not every such curve was filed as active; inconclusive = small, poorly fitted or top-dose-only effect, or another doubt; inactive = no such curve, though single readings can be large or run the other way;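 note: potency is the fitted concentration of half-maximal effect; 0% = wells with enzyme and -100% = buffer wells without enzyme; nearly all actives have a fitted effect of over 50% in size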
Target sequence (B2RXH2 1-337 limits assumed): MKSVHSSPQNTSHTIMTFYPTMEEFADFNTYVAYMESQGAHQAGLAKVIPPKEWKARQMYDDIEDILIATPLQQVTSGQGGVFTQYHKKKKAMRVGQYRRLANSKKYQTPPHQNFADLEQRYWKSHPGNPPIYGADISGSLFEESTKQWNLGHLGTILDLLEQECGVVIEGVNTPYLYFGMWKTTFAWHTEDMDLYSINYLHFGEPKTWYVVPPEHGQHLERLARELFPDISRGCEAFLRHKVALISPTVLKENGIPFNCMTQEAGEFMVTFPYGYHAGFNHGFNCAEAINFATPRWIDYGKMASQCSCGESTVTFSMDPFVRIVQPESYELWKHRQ
* = called active by the depositor; ? = inconclusive; . = no result given; [ ] = dose if it differs, or a comment. Unless noted, calls come from the whole dose curve; as a rule, active = well fitted curve in the direction sought with a large enough effect; inconclusive = small, poorly fitted or top-dose-only effect, or another doubt; inactive = no such curve, though single readings can be large; an effect the other way counts as inactive or inconclusive. Unless noted, % is set by controls: 0 for no effect and ±100 for the full control effect.

SMILES	Tau FP inhib	PNC inhibitor	Tau fluor cs	NPSR antagonist	Tau fibril ThT	JMJD2E inh
CC(C)c1ccc(NC(=O)c2cc3c(s2)-c2ccccc2SC3)cc1	?	.	?	.	-3%	.
CC(C)C[C@@H](C=O)NC(=O)[C@H](CC(C)C)NC(=O)[C@H](CC(C)C)NC(=O)OCc1ccccc1	0%	.	5%	.	-6%	.
CN(C)C(CNc1nnnn1-c1ccccc1)c1ccco1 (centres undefined)	17%	-90*	-12%	-14%[46.1 µM]	-14%	1%
Cc1ccc(NC(=O)/C=C/c2ccc(C)o2)c(C)c1	-10%	.	-11%	.	-15%	.
O=C(Cn1c(=O)[nH]c2ccsc2c1=O)NC1CCCCCC1	-7%	-100*	0%	-3%[46.1 µM]	-9%	-3%
O=C(Nc1ccn(Cc2ccc(Cl)cc2)n1)c1ccc2c(c1)OCO2	1%	-82*	-8%	-13%[46.1 µM]	9%	-2%
CCc1ccc(S(=O)(=O)/N=C2\C=CC(=O)c3ccccc32)cc1	?	.	?	-14%	18µM*	-22%
Cn1ncc(Br)c1C(=O)N/N=C/c1ccc(OS(=O)(=O)c2ccccc2)cc1	-10%	-80*	?	5%[46.1 µM]	?	-3%
C=CCn1c(-c2ccccc2)c[nH]c1=S	6%	-117*	-8%	-11%[46.1 µM]	-13%	?
O=C(Nc1ccc(C2=NCCN2)cc1)c1ccc(C(=O)Nc2ccc(C3=NCCN3)cc2)c([N+](=O)[O-])c1	-5%	.	?	9%	4.5µM*	-7%
O=[N+]([O-])c1cc(/C=N/Nc2nc(N3CCCCC3)nc(N3CCCCC3)n2)ccc1O	6%	48	-6%	-59%	3%	5%
c1cncc(CNc2nc(-c3ccoc3)nc3ccccc23)c1	?	.	?	.	28µM*	?
CN1/C(=C\C(=S)NC(=O)c2ccccc2Cl)C(C)(C)c2ccccc21	5%	5	-4%	-31%	11µM*	-3%
Cc1ccc2c(c1)nc(SCC(O)c1ccc(Br)cc1)n2C (centres undefined)	-9%	.	-22%	.	?	.
COc1ccc(OC)c(NS(=O)(=O)c2ccc(N3CCCCS3(=O)=O)cc2)c1	-1%	.	-3%	.	7%	.
CC(=O)c1sc2nc(-c3ccco3)ccc2c1N	-2%	.	?	-28%	7.1µM*	?
O=C(c1ccc(S(=O)(=O)N2CCCC2)cc1)N1CCC(CN2C(=O)c3cccc4cccc(c34)C2=O)CC1	9%	.	-21%	10µM*	-17%	?
COc1ccc(NC(=S)Nc2ccc(Oc3ccccc3)cc2)cc1	21%	46	?	-16%[46.1 µM]	-10%	4%
COc1cc(/C=C/c2ccc3cccc([N+](=O)[O-])c3n2)ccc1OCC(=O)O	7%	.	-3%	0%	?	-3%
Cc1nc(S/C(=C/c2ccc(-c3ccc(C(=O)O)cc3)o2)C(=O)O)n[nH]1	-14%	.	-13%	-2%[7.67 µM]	4.5µM*	-13%
COCCN(C(=O)COc1ccccc1)c1nnc(-c2cccnc2)s1	-7%	-28	0%	3%[46.1 µM]	-1%	-2%
N[C@H](Cc1ccc(O)c(O)c1)C(=O)O	?	.	-8%	-5%[46.1 µM]	16µM*	18µM*
COc1cc(C(c2c(C)[nH][nH]c2=O)c2c(C)[nH][nH]c2=O)ccc1OCc1ccc([N+](=O)[O-])cc1	-7%	?	?	-12%[46.1 µM]	10µM*	?
COc1ccc(N(C)C(=O)c2cn(C3CCCCC3)c(=O)c3c2c2ccccc2n3C)cc1	7%	.	-8%	.	-13%	.
CCOc1cc(Cl)c(S(=O)(=O)n2cc(C)nc2CC)cc1Cl	-8%	.	-19%	.	?	.
COc1ccc(Nc2nc(N)nc(CSC(=S)N3CCCCC3C)n2)cc1 (centres undefined)	10%	.	10µM*[quencher]	-34%	?	-4%

Assay outcomes deposited in PubChem by National Center for Advancing Translational Sciences (NCATS).
